Source: PubChem
Tb PYK inh = qHTS of Trypanosoma Brucei Inhibitors; Potency, µM (highest dose often 76.8 µM), hits mostly inhibitors; 410,000 tested, 0.12% active; pyruvate kinase (Trypanosoma brucei), Q57TT1; TbPYK enzyme, Kinase-Glo Plus ATP luminescence, 45 min; note: nearly all actives have a fitted effect of over 50% in size
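Quantitative HTS: titrated library compounds versus trypanosomal pyruvate kinase in TEA buffer (pH 7.2) containing KCl, MgCl2, BSA and Tween-20. Reactions were initiated with ADP, 130 uM final. Kinase-Glo Plus luminescence was read after 45 min at RT.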
HCMV inh = qHTS Assay for inhibitors of the human cytomegalovirus (HCMV). HFF cells, HCMV-luciferase reporter, 72 h; hits give low values. activity change, negative = inhibition, % at 57.5 µM. 410,000 tested, 4.5% active. AID 1259415, 2018; in the data active = activity change below about -60%; inconclusive = no clear call, values can overlap the other calls; inactive = above about -39%
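Two-dose cell screen: HFF monolayers treated with compounds and infected with luciferase-expressing HCMV at 1 PFU/cell, 72 h at 37C, then lysed for luciferase measurement.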
VACV Venus inh = qHTS for Stage-Specific Inhibitors of Vaccinia Orthopoxvirus: Venus Reporter Primary qHTS; 330,000 tested, 0.46% active; Potency, µM (titrated, usually from 36.5 µM), usual class: inhibitors; Vaccinia virus Venus reporter expression, fluorescence; AID 720580, 2013; calls by dose curve; tested in A549 cells; note: nearly all actives have a fitted effect of over 30% in size
LmPK inhibitor = qHTS Assay for Inhibitors of Leishmania Mexicana Pyruvate Kinase (LmPK); Q27686; Potency, µM (doses to about 57.5 µM), actives largely listed as inhibitors; purified LmPK, Kinase-Glo ATP luminescence, 1 h; 290,000 tested, 0.37% active
Target sequence (Q27686 whole entry, looked up): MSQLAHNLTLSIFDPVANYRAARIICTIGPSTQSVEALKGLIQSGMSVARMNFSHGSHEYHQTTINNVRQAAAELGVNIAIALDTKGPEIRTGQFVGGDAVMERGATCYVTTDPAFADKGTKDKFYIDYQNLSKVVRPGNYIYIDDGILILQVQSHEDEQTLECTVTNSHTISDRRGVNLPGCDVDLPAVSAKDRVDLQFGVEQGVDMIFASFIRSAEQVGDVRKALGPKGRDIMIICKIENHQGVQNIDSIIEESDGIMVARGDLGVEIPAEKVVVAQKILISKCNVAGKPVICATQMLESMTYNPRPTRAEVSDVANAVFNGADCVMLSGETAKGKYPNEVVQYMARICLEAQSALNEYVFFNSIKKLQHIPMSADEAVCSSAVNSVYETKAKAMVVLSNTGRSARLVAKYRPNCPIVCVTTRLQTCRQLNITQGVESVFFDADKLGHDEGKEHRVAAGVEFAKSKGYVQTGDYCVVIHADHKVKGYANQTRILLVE
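0.1 nM LmPK, 0.5 mM PEP, 0.1 mM ADP; 50 mM imidazole pH 7.2, 7 mM MgCl2, 50 mM KCl; 1 h RT. Kinase-Glo luminescence readout, normalized to no-enzyme (full inhibition) and uninhibited wells.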
VACV mCherry inh = qHTS for Stage-Specific Inhibitors of Vaccinia Orthopoxvirus: mCherry Reporter Primary qHTS; Potency, µM (doses to about 36.5 µM), hits mostly inhibitors; 310,000 tested, 0.63% active; Vaccinia virus mCherry reporter infection, fluorescence; calls by dose curve; tested in A549 cells; note: nearly all actives have a fitted effect of over 35% in size
Each line names hits and unclear results; the compound was inactive in the other large screens; ! = not active in a repeat. The list is not random: actives were taken first. Their share in the collection is about 5%. Unless noted, calls come from the whole dose curve; as a rule, active = well fitted curve in the direction sought with a large enough effect; inconclusive = small, poorly fitted or top-dose-only effect, or another doubt; inactive = no such curve, though single readings can be large; an effect the other way counts as inactive or inconclusive.

N#CC1(NC(=O)COC(=O)c2cc(O)c3ccccc3c2O)CCCCC1	Tb PYK inh 28.2µM (no result: HCMV inh, LmPK inhibitor)
Cc1ccccc1Oc1cc(-n2ncc(Cl)c(Cl)c2=O)ncn1	HCMV inh -105, VACV Venus inh 10µM, VACV mCherry inh inconclusive
CC1CCN(c2ccccc2NC(=O)c2cc([N+](=O)[O-])ccc2N2CCOCC2)CC1	HCMV inh -92.8
Cc1ccc(NC(=O)Nc2nnc(-c3ccncc3)s2)cc1C	HCMV inh -91.7 (no result: VACV Venus inh, VACV mCherry inh)
CCCCCc1c(-c2ccc(Cl)cc2)ncn1CCc1ccccc1OC	HCMV inh -75 (no result: LmPK inhibitor)
CCOC(=O)c1ccc(NC(=S)NCC(O)c2ccccc2)cc1 (stereo unspecified)	none
c1ccc(-c2cn3c(n2)-c2ccccc2C3)cc1	Tb PYK inh inconclusive, LmPK inhibitor 5.6µM
COc1ccc(NC(=O)C2CCN(c3nc(C)nc4c3CCC4)CC2)cc1	HCMV inh -70.4, VACV Venus inh inconclusive, VACV mCherry inh inconclusive
O=C(C1CC1)N1CCc2cc(Br)c(S(=O)(=O)N3CCCCCC3)cc21	VACV mCherry inh inconclusive (no result: LmPK inhibitor)
c1ccc2c(c1)OCC(c1csc3ncnc(N4CCCC4)c13)O2 (stereo unspecified)	none (no result: VACV mCherry inh)
CCCS(=O)(=O)N1CCN=C1SCc1cccc2ccccc12	none
COc1cccc(-c2nnc(NC(=O)c3ccc(S(=O)(=O)N4CC(C)OC(C)C4)cc3)o2)c1 (stereo unspecified)	HCMV inh -94.4, VACV Venus inh inconclusive, VACV mCherry inh inconclusive
Cc1ccc(C(OCC(O)CNCc2ccc(F)cc2)c2ccccc2)cc1 (stereo unspecified)	HCMV inh -102.0 (no result: VACV Venus inh, VACV mCherry inh)
O=C(Cc1ccc(Cl)cc1Cl)Nc1ccncc1Cl	HCMV inh -90 (no result: VACV Venus inh, VACV mCherry inh)
COc1ccc(Cl)cc1NC(=O)C1CCCN(S(=O)(=O)c2ccc3c(c2)CCCC(=O)N3)C1 (stereo unspecified)	none (no result: LmPK inhibitor)
Cc1ccccc1NC(=O)CN1C(=O)S/C(=C\c2cccn2-c2cccc(C(=O)O)c2)C1=O	none (no result: VACV mCherry inh)
CN(C)CCCn1c2c(c(SCC(=O)Nc3ccc4c(c3)OCO4)nc1=O)CCCC2	HCMV inh inconclusive (no result: LmPK inhibitor)
Cc1c(CC(=O)NCCc2ccccc2F)c(=O)oc2c(C)c3occ(C(C)(C)C)c3cc12	HCMV inh -78 (no result: LmPK inhibitor)
CN1CCc2c(OCc3ccc(F)cc3)cccc2C1=O	none
CCOc1ccc(S(=O)(=O)N(CCO)CCO)cc1-c1nc2c(C(C)(C)C)nn(C)c2c(=O)[nH]1	none (no result: VACV mCherry inh)
Cn1c2c(c(=O)[nH]c1=O)C(c1ccc(O)cc1)C1=C(N2)c2ccccc2C1=O (stereo unspecified)	HCMV inh -99.0, LmPK inhibitor inconclusive
CCc1cccc(C)c1Nc1c(-c2ccsc2)nc2ncccn12	none (no result: LmPK inhibitor)
NC(=O)COC(=O)c1cccnc1Nc1ccccc1F	HCMV inh -70.7
Cc1ccc(O)c(N)c1	none (no result: HCMV inh, LmPK inhibitor)
Cc1ccc(CNc2nc(NCc3ccccc3)nc3ccsc23)c(C)c1	HCMV inh -62.9, VACV Venus inh inconclusive, VACV mCherry inh inconclusive (no result: LmPK inhibitor)
O=C1NCCN1Cc1ccccc1F	none (no result: VACV Venus inh, VACV mCherry inh)
COc1ccc(CC(=O)Nc2ccncc2Cl)cc1	HCMV inh -92 (no result: VACV Venus inh, VACV mCherry inh)
CCOC(=O)c1sc(NC(=O)COc2ccccc2Cl)c(C(=O)OCC)c1C	none (no result: LmPK inhibitor)
O=c1c(Cl)c(N2CCCCC2)cnn1-c1nc2ccccc2[nH]1	Tb PYK inh inconclusive, HCMV inh -61.2, LmPK inhibitor 14.1µM (no result: VACV Venus inh, VACV mCherry inh)
Cc1ccc(C2(c3ccccc3)NC(=O)N(CC(=O)NC3(C#N)CCCC3)C2=O)cc1C (stereo unspecified)	HCMV inh -92 (no result: VACV Venus inh, LmPK inhibitor, VACV mCherry inh)
CCC(C)NC(=O)CCc1c(C)nc2c(c(C)nn2-c2ccc(C)cc2)c1C (stereo unspecified)	none (no result: LmPK inhibitor)
C[C@H]1CN([C@@H](C)CO)S(=O)(=O)c2ccc(Br)cc2O[C@H]1CN(C)C(=O)c1cccc(F)c1	none (no result: LmPK inhibitor)
Cc1ccc(-c2nc(CN(C)Cc3cccc4cnccc34)c(C)o2)s1	HCMV inh -67, VACV Venus inh inconclusive
Nc1nc(Cl)cc(N2CCC(c3cc(-c4ccc(Cl)cc4)n[nH]3)CC2)n1	HCMV inh -103.7 (no result: VACV Venus inh, VACV mCherry inh)
COc1ccc(COc2ccc3ccc(=O)oc3c2)cc1	none (no result: VACV Venus inh, VACV mCherry inh)
CCc1ccc(N2C(=O)C3C4C=CC(CC4)C3C2=O)cc1 (stereo unspecified)	none (no result: VACV Venus inh, VACV mCherry inh)
Cc1ccc(C)c(NC(=O)Cn2nnc(C(=O)NCc3ccccc3Cl)c2N)c1	HCMV inh inconclusive (no result: LmPK inhibitor)
Cc1cc(C)cc(OCc2nc(-c3cccnc3)no2)c1	none
Cc1c(Cc2ccccc2)c(=O)oc2cc(OCC(=O)NCc3ccccn3)ccc12	HCMV inh -63.0
O=C(Nc1ccc(Cl)cc1)Nc1nc(-c2sccc2Br)cs1	HCMV inh inconclusive, VACV Venus inh inconclusive
Clc1cc2cccnc2c2ncccc12	HCMV inh -96 (no result: VACV Venus inh, LmPK inhibitor, VACV mCherry inh)
Cc1ccccc1CN1Cc2cnnn2-c2ccccc2C1C#N (stereo unspecified)	HCMV inh -99 (no result: LmPK inhibitor)
COc1ccccc1Oc1ccc(-c2cnc3ccccc3n2)cc1[N+](=O)[O-]	HCMV inh -87, VACV mCherry inh inconclusive
NC(Cc1ccc(Cl)cc1)c1csc(NC(=O)NCC2CCCCC2)n1 (stereo unspecified)	VACV Venus inh 10µM (no result: LmPK inhibitor)
Cc1ccc(NC(=O)c2c(Nc3ccccc3C)sc(C(=O)c3ccccc3)c2N)cc1	VACV mCherry inh inconclusive (no result: LmPK inhibitor)
COc1ccc(CC(=O)Nc2ccccc2NC(=O)Cc2ccc(OC)cc2)cc1	none (no result: VACV Venus inh, VACV mCherry inh)
Cc1ccc(C#CC[N+]2(CC#Cc3ccc(C)cc3)CCCCC2)cc1	HCMV inh -101 (no result: VACV Venus inh, VACV mCherry inh)
NC(=O)c1sc2nc3c(c(-c4cccnc4)c2c1N)CCC3	none
Cc1cc(C)c(SSc2nnnn2-c2ccccc2)c(C)c1	Tb PYK inh 3.5µM (no result: LmPK inhibitor)
N#Cc1ccc(C(=O)Nc2ccc(N3CCN(C(=O)c4ccco4)CC3)cc2)c(F)c1	none (no result: VACV Venus inh, VACV mCherry inh)
Cc1nnc(Oc2ccccc2)c2ccccc12	none (no result: VACV mCherry inh)
C[C@@H]1C[C@@H]([C@H](O)CC2CC(=O)NC(=O)C2)C(=O)[C@@H](C)C1	HCMV inh -76.1, VACV Venus inh 0.282µM, VACV mCherry inh 0.316µM (no result: LmPK inhibitor)
CNC(=O)c1ccsc1NC(=O)CCS(=O)(=O)c1ccc(F)cc1	VACV Venus inh inconclusive, VACV mCherry inh inconclusive (no result: LmPK inhibitor)
Cc1cccc(OCC(=O)N2CCN(C(=O)c3ccc([N+](=O)[O-])cc3)CC2)c1	HCMV inh -60.9
CCNC(=O)C1(C)CCN(C(=O)c2cc(OC)c(OC)c(OC)c2)C1 (stereo unspecified)	none (no result: LmPK inhibitor)
